In all, about 97,000 compounds went through this assay and about 450 (0.46%) were called active. Cut-off read from the data, not from the text of the source: active = activation above about 16%; inactive = the rest. Only a selection was taken, and actives are over-represented in it overall.
target: Sphingosine 1-phosphate receptor 2 (Homo sapiens) (UniProt O95136); experiment: S1P2 receptor agonists, primary screen, cell-based (AID 729); details: S1P2-expressing cell line, agonist reporter read-out; at 4.5 µM; hits give high values;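 note: 0% = vehicle low control and 100% = maximal reference agonist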
Sequence (O95136 whole entry, looked up): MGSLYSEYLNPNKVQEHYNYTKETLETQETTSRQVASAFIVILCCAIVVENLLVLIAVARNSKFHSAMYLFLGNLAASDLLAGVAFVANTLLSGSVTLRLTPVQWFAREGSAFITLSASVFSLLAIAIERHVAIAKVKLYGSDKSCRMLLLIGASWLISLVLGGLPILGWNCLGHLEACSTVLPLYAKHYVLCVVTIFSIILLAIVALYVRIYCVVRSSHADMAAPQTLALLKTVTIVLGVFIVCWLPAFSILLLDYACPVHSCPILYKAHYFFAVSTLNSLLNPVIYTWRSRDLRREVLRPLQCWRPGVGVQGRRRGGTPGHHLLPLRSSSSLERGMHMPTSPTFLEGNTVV

SMILES	activation
CCOC(=O)c1c(N)n(Cc2ccccc2)c2nc3ccccc3nc12	1.34% (inactive)
O=c1c2ccccc2nc(-c2ccc(Cl)cc2Cl)n1-c1ccncc1	-3.53% (inactive)
CCOC(=O)c1c(N)n(CCN2CCOCC2)c2nc3ccccc3nc12	-0.82% (inactive)
OC(Cn1c2ccccc2c2ccccc21)C[n+]1ccccc1 (stereo not given)	-10.8% (inactive)
COc1cc(Cn2c(N)c(C(=O)NCc3ccco3)c3nc4ccccc4nc32)cc(OC)c1OC	28.7% (active)
